# Laboratory results from publication PMC5540273 (PLoS ONE, 2017).
# What was measured:
# Conditions in all cases: concentration: 1 μM, replicates: in singlicate; n = 1
# MAP4K3 = test system: MAP4K3
# MAP4K4 = test system: MAP4K4
# MAP4K5 = test system: MAP4K5
# MAPKAPK2 = test system: MAPKAPK2
# MAPKAPK5 = test system: MAPKAPK5
# MARK1 = test system: MARK1
# MARK2 = test system: MARK2
# MARK3 = test system: MARK3
# MARK4 = test system: MARK4
# MAST1 = test system: MAST1
# MEK1 = test system: T1, MEK1
# T1 construct: gene MAP2K1
# MEK2 = test system: T2, MEK2
# T2 construct: gene MAP2K2
# MEK3 = test system: T3, MEK3
# T3 construct: gene MAP2K3
# MEK4 = test system: T4, MEK4
# T4 construct: gene MAP2K4
# MEK5 = test system: T5, MEK5
# T5 construct: gene MAP2K5
# MEK6 = test system: T6, MEK6
# T6 construct: gene MAP2K6
# MELK = test system: MELK
# MERTK = test system: MERTK
# MET = test system: MET
# MINK = test system: T7, MINK
# T7 construct: gene MINK1
# 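Note: KINOMEscan kinase panel screen.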
SMILES,%Inh (MAP4K3) [%],%Inh (MAP4K4) [%],%Inh (MAP4K5) [%],%Inh (MAPKAPK2) [%],%Inh (MAPKAPK5) [%],%Inh (MARK1) [%],%Inh (MARK2) [%],%Inh (MARK3) [%],%Inh (MARK4) [%],%Inh (MAST1) [%],%Inh (MEK1) [%],%Inh (MEK2) [%],%Inh (MEK3) [%],%Inh (MEK4) [%],%Inh (MEK5) [%],%Inh (MEK6) [%],%Inh (MELK) [%],%Inh (MERTK) [%],%Inh (MET) [%],%Inh (MINK) [%]
COc1ccc(CNC(=O)NC2CCN(c3ccnc(Nc4ccc(OC)cc4)n3)C2)cc1 (centres unmarked) [GSK1379727],0,0,0,20,0,0,0,0,0,0,0,0,0,17,37,0,4,16,0,4
NCC(NC(=O)c1cc(-c2cn[nH]c2)c(-c2ccnc3[nH]ccc23)s1)c1ccccc1.O=C(O)C(F)(F)F.O=C(O)C(F)(F)F (centres unmarked) [GSK1325775],6,31,25,0,0,0,25,0,0,0,0,11,82,35,80,24,38,0,0,59
N#Cc1c(N2CCOCC2)sc(-c2ccn[nH]2)c1-c1ccc(Cl)cc1,0,0,0,0,2,1,0,27,0,53,5,9,12,0,29,0,0,0,0,12
c1ccc(-c2n[nH]cc2-c2ccnc3ccccc23)nc1 [GW271431],16,23,3,9,0,0,0,0,6,0,0,0,0,32,30,0,10,34,0,54
COc1cc2c(cc1OC[C@@H](O)CO)ncc1c3ccc(C#N)cc3[nH]c21,20,27,3,0,0,0,10,0,0,62,45,42,0,0,99.9,0,31,0,0,91.9
Cc1nnc(-c2ccc(C)c(-c3ccc(C(=O)Nc4ccc(NS(C)(=O)=O)cc4)cc3)c2)o1 [GW702865],0,0,0,11,0,0,0,0,10,21,8,7,0,0,18,0,10,0,12,19
Fc1ccc(-c2ncn(CCCN3CCOCC3)c2-c2ccccn2)cc1 [SB-211742],0,2,0,0,0,0,0,30,24,18,6,31,0,0,0,0,18,0,13,0
CC(=O)Nc1ccc(COc2ccc(Nc3ccnc4cc(-c5ccccn5)ccc34)cc2)cc1.Cl [GW440148],0,0,0,0,2,0,0,8,0,16,51,70,0,0,99.5,18,5,11,5,11
O=c1cc(N2CCOCC2)nc2n(Cc3cccc4ccccc34)ccn12 [GSK2333389],6,15,10,3,0,0,0,22,1,0,0,0,0,3,18,0,0,23,0,0
CN(C(=O)c1ccc(-c2cc(-c3c[nH]nc3-c3ccccn3)ccn2)cc1)C1CCOCC1 [GW810083],0,9,0,0,0,9,36,0,30,38,0,0,14,0,5,0,41,0,0,8
Cn1cc(-c2ccc3c(c2)CCN3C(=O)Cc2ccccc2Cl)c2c(N)ncnc21 [GSK2608885],70,58,96.3,0,3,16,0,46,19,0,70,90.6,3,17,99.7,47,0,93.2,88,8
O=c1cc(N2CCOCC2)nc2n(Cc3cccc(F)c3)ccn12 [GSK2297430],11,9,4,12,0,0,0,0,10,0,0,0,0,0,31,0,18,16,0,0
NS(=O)(=O)c1cccc(-c2ccc3ncc(N4CCOCC4)nc3c2)c1 [GSK1535721],0,0,0,7,0,0,11,0,0,0,11,0,0,23,16,4,17,9,0,27
c1ccc(-c2cc(-c3c[nH]nc3-c3ccccn3)ccn2)cc1 [GW576604],0,22,0,6,0,0,0,0,0,13,0,0,0,16,41,0,1,0,13,71
COc1ccc(Nc2ncc(C#N)c(Nc3ccccc3C(N)=O)n2)cc1N1CCN(C)CC1.Cl [GSK1558669],99.8,96.8,99.3,0,0,99.3,99.9,89,98.7,91.8,85,92.6,89,92.5,100,79,100,100,92,98.7
Fc1ccc(-c2nn3c(OCC(F)(F)F)cccc3c2-c2ccncc2)cc1 [GW514784],0,0,0,0,0,0,0,0,0,48,0,0,0,0,20,1,3,0,0,35

SMILES,%Inh (MAP4K3) [%],%Inh (MAP4K4) [%],%Inh (MAP4K5) [%],%Inh (MAPKAPK2) [%],%Inh (MAPKAPK5) [%],%Inh (MARK1) [%],%Inh (MARK2) [%],%Inh (MARK3) [%],%Inh (MARK4) [%],%Inh (MAST1) [%],%Inh (MEK1) [%],%Inh (MEK2) [%],%Inh (MEK3) [%],%Inh (MEK4) [%],%Inh (MEK5) [%],%Inh (MEK6) [%],%Inh (MELK) [%],%Inh (MERTK) [%],%Inh (MET) [%],%Inh (MINK) [%]
CCc1nc(-c2cccc(C)c2)c(-c2ccnc(NCc3ccccc3)c2)s1,0,12,0,0,0,0,1,0,0,0,0,1,0,9,1,6,0,0,0,2
CN(C1=C(c2ccccc2)C(=O)NC1=O)c1ccccc1 [SB-334860],8,16,9,8,0,0,3,0,0,0,0,0,7,14,34,0,24,0,0,23
CCc1ccnc(/C=C/c2n[nH]c3cc(Sc4ccccc4C(=O)NC)ccc23)c1,0,0,3,0,0,27,4,3,21,0,0,10,0,0,62,9,6,0,0,34
COc1cc2c(cc1OCCN1CCN(C)CC1)ncc1c3ccc(C#N)cc3[nH]c21,12,59,22,0,0,7,29,0,0,97.2,34,80,9,0,99.9,11,51,0,0,93
Fc1ccc(-c2ncn(CCCN3CCOCC3)c2-c2cccnc2)cc1 [SB-211743],11,0,4,0,0,3,5,0,16,0,27,44,26,15,15,0,0,4,0,16
CC(C)Oc1ccc2c(-c3ccnc(Nc4ccc(N5CCN(C)CC5)cc4)n3)cnn2n1 [GW696155],52,1,0,0,0,50,72,77,59,8,25,43,43,50,82,53,71,10,0,65
Cc1nnc(-c2ccc3occ(-c4ccc(C(C)O)cc4)c3c2)o1 (centres unmarked),7,12,15,21,19,7,16,0,8,0,10,24,11,15,8,8,12,3,5,0
O=C(NCCNc1ccnc(Nc2ccc(F)cc2)n1)Nc1ccccc1F [GSK1379880],0,0,0,12,0,0,0,0,0,0,0,0,0,26,30,0,0,7,0,0
COc1ccc(S(=O)(=O)NC2CCN(c3cc(C)nc(Nc4cccc(C#N)c4)n3)CC2)cc1.O=C(O)C(F)(F)F [GSK1653539],0,0,0,0,0,0,12,0,0,0,0,0,0,0,1,0,0,0,0,0
Nc1nc(-c2ccc3c(N)n[nH]c3c2)cc(N2CCCC2)n1 [GSK2227430],0,0,0,0,0,0,0,0,6,0,0,64,0,0,7,8,0,8,0,10
O=C1NC(=O)C(N2CCc3ccccc32)=C1c1cccc(Cl)c1 [SB-408010],20,0,0,3,0,4,0,0,0,0,0,0,0,0,0,0,0,0,0,0
Cl.Nc1ncnc2occ(-c3ccc(NC(=O)Nc4cc(C(F)(F)F)ccc4F)cc3)c12 [SB-707548],77,92.9,99.7,15,0,0,32,26,0,0,15,57,0,23,91.4,10,33,98.3,17,62
O=C(Nc1cccc(-c2nn3ncccc3c2-c2ccnc(Nc3cccc(C(F)(F)F)c3)n2)c1)c1c(F)cccc1F [GSK299495],0,0,48,35,0,0,0,2,0,0,48,54,0,29,97.6,7,0,51,0,0
COCCNC(=O)c1ccc(-c2cc(C(=O)NC3CC3)cc(F)c2C)cc1 [GW868318],14,3,6,8,5,27,0,25,9,68,25,32,29,34,53,0,0,0,0,23
O=C(NOCC1CC1)c1ccc(F)c(F)c1Nc1ccc(I)cc1Cl,0,0,0,0,0,0,6,0,0,0,64,47,0,0,0,0,0,0,0,0
